The text below walks through data of PubChem BioAssay (NCATS).

The structures appear in SMILES notation. Values joined by “and” are separate entries in the source; they are usually repeats but may differ in a detail not shown here. Equal entries are not always repeated. Results filed as inconclusive are left out. Active and inactive are the calls of the source. Unless noted, calls come from the whole dose curve; as a rule, active = well fitted curve in the direction sought with a large enough effect; inconclusive = small, poorly fitted or top-dose-only effect, or another doubt; inactive = no such curve, though single readings can be large; an effect the other way counts as inactive or inconclusive.

Test [1] deals with Cytochrome P450 1A2 (Homo sapiens) (UniProt P05177). The experiment in a line: p450-cyp1a2 (AID 410; calls by dose curve; note: potency is the fitted concentration of half-maximal effect). In a few lines: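 Read-out is luminescence from luciferin produced by CYP1A2 demethylation of Luciferin-ME (100uM, at Km). Detection reagent stopped the 60 min NADPH-dependent reaction; signals were normalized to 57 uM furafylline.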
Test [2] has as its target Glucocorticoid receptor (Homo sapiens) (UniProt P04150). The experiment in a line: GR-GFP Redistribution (AID 450;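 active = compounds whose dose series gives a full or clear partial fitted curve of increased nuclear translocation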; note: potency is the fitted concentration of half-maximal effect). Particulars: U2OS GR-GFP nuclear translocation, laser cytometry, 2 h.
For test [3] the target is unchanged. The experiment in a line: GR-EFC Redistribution (AID 451; calls by dose curve; note: potency is the fitted concentration of half-maximal effect). Particulars: CHO-K1 GR-EFC translocation, beta-gal luminescence, 2 h. In outline: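 Translocation of GR-ED fusion to nuclear EA restores b-gal, read by luminescence after 1 h room-temperature detection. Engineered CHO-K1 biosensor cells, 1,000/well, exposed 2 h at 37 C to titrations up to 46 uM final.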

The target in test [4] is Mitogen-activated protein kinase 10 (Mus musculus) (UniProt Q61831). The experiment in a line: JNK3 AlphaScreen Assay (AID 530; active = well fitted curve in either direction with a large enough effect, not every such curve was filed as active;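 note: kinase came from lysate of stimulated human HepG2 cells; signal reports phosphorylation of biotinylated GST-cJun 1-79 at Ser73 with 10 µM ATP; % is set by controls: 0 for no effect and ±100 for the full control effect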). In outline:
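Kinase buffer: 20 mM Tris-HCl pH 7.6, 10 mM MgCl2, 1 mM DTT, 0.1 mM Na3VO4, 0.01% Tween-20; ATP 10 uM. Substrate biotin-GST-cJun(1-79), enzyme from activated HepG2 lysates. Detection by Ser73 phospho-antibody AlphaScreen.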
For orientation: Alpha assays give light when donor and acceptor beads are brought close together.

For test [5], the target named is 3',5'-cyclic-AMP phosphodiesterase 4B (Homo sapiens) (UniProt Q07343). The experiment in a line: qHTS Assay for Inhibitors of PDE-IV (AID 607; active = well fitted activation curve with a large enough effect in the main read-out, with a control signal flat, not every such curve was filed as active; note: % of control where 0% means no effect). In outline:
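Cell-based read-out of cAMP via a modified cyclic nucleotide-gated channel and membrane potential dye (535/590 nm) in HEK293 cells expressing PDE4 endogenously. Compounds tested up to 22.9 uM final; 100 uM RO 20-1724 reference.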
(Quantitative high-throughput screening tests each substance at several concentrations.)

Test [6] is described as follows: qHTS Assay for Lipid Storage Modulators (AID 1519; calls by dose curve). Particulars: Drosophila S3 cells, BODIPY lipid droplet/cell ratio, laser cytometry, cells loaded with oleic acid; for activity change, negative = inhibition: at 57.5 µM (top of the series). In a few lines:
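Cells seeded at 5,000 per well were treated with compounds over a concentration series and loaded with oleic acid (400 uM, as added). Lipid droplet fluorescence (488 nm excitation, 500-530 nm channel) was read by laser-scanning cytometry and normalized to 20 uM Triacsin C.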

The target in test [7] is Ubiquitin carboxyl-terminal hydrolase 1 (Homo sapiens) (UniProt O94782). The experiment in a line: Inhibitors of USP1/UAF1: Pilot qHTS (AID 504865).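 Note: rhodamine fluorescence freed from ubiquitin-rhodamine substrate followed over time; top concentration of the series differs between compounds; % is set by controls: 0 for no effect and ±100 for the full control effect; nearly all actives have a fitted effect of over 35% in size.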 In a few lines: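 Deubiquitinase activity followed as kinetic rhodamine fluorescence release from 150 nM Ub-Rho. 1 nM USP1/UAF1 with compound, after 15 min room-temperature preincubation, in HEPES pH 7.8 buffer containing TCEP, EDTA, BSA and Tween-20.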

The target of test [8] is DNA dC->dU-editing enzyme APOBEC-3G (Homo sapiens) (UniProt Q9HC16). The experiment in a line: qHTS for inhibitors of Vif-A3G interactions: Validation (AID 588379). Note: 0% is about no effect. In a few lines: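 Yellow fluorescence (Ex 488, Em 500-530) of Vif-coexpressing HeLa A3G-eYFP cells, scanned by Acumen cytometer, reports blocked A3G degradation. Cells plated at 700/well overnight at 37 deg C before compound addition, then a further overnight compound incubation at 37 deg C.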

For test [9], the system named is Zika virus NS2B-NS3 protease. Description: Primary screen GU AMC qHTS for Zika virus inhibitors (AID 1347154).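 Note: 0% = no-inhibitor control and -100% = no-enzyme control; nearly all actives have a fitted effect of over 70% in size.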 In a few lines:
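Fluorogenic AMC-substrate cleavage by noncovalent NS2B-NS3 protease complex (25 nM, pH 8.0 Tris buffer with Tween 20) followed for 15 minutes at room temperature (~20% conversion). Percent inhibition from ex340/em450 signal change, fitted by 4-parameter Hill equation.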

The nature of test [10]: Primary qHTS for small molecule stabilizers of the endoplasmic reticulum resident proteome: Secreted ER Calcium Modulated Protein (SERCaMP) assay (AID 1508630). Note: % is set by controls: 0 for no effect and ±100 for the full control effect. In outline:
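The SH-SY5Y reporter protocol was run at 3 concentrations up to 38.3 uM (primary) or 11 concentrations (follow-up): 16 h compound, 100 nM thapsigargin for 4 h, then extracellular luciferase luminescence.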

A short description of test [11]: AP1 Signaling Pathway (AID 357; active = well fitted curve in either direction with a large enough effect, not every such curve was filed as active;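 note: ME-180 reporter cells stimulated with EGF at its EC50 level; % is set by controls: 0 for no effect and ±100 for the full control effect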). Particulars: ME-180 AP-1-bla reporter, EGF-induced, beta-lactamase ratio, 5 h; at 38 µM (top of the series). In outline:
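Titration-series screen for positive or negative modulators of EC50 EGF-induced signaling in ME-180 cells carrying an AP-1-driven beta-lactamase reporter. After 5 hours at 37 degrees Celsius, CCF4 460nm/530nm emission ratio gave %Activity; AC50 values derived.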

Test [12] in a line: NFAT Signaling Pathway (AID 444; active = well fitted curve in either direction with a large enough effect, not every such curve was filed as active;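 note: carbachol stimulus at about its EC50 of 1 µM final; % is set by controls: 0 for no effect and ±100 for the full control effect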). The note with it: Jurkat NFAT-bla M1, carbachol, beta-lactamase ratio, 5 h; at 38 µM (top of the series). In outline:
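Read-out: CCF4 FRET ratio (460 nm/530 nm) after 1 h RT dye loading, used for %activity and AC50 from titration series. Cells: Jurkat NFAT-β-lactamase/M1 line, treated with compound plus 1 uM carbachol for 5 h, 37 °C.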

Test [13] in a line: Stat Signaling Pathway (AID 446; active = well fitted curve in either direction with a large enough effect, not every such curve was filed as active). The note with it: ME-180 (cervical carcinoma) SIE beta-lactamase reporter, IL-6 stimulated, 5 h; at 38 µM (top of the series). In outline: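 FRET read-out (405 nm excitation, 460/530 nm emission) of a beta-lactamase reporter under a STAT-inducible element in ME-180 cervical carcinoma cells. Cells with compound receive 40 pM IL-6 for 5 h. Values are normalised to AC90 stimulation and AC90 JAK-inhibitor controls.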

For test [14], the target named is Guanine nucleotide-binding protein G(i) subunit alpha-1 (Homo sapiens) (UniProt P63096). The experiment in a line: qHTS Assay for Inhibitors of RGS12 GoLoco Motif Activity (Green Fluorophore) (AID 879).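 Note: 0% = labeled peptide with Gαi1 and full inhibition = labeled peptide alone without protein; negative values mean loss of peptide binding seen as reduced polarization.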 In a few lines: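 A drop in FITC polarization marked displacement of the FITC-tagged RGS12 GoLoco peptide (10 nM) from Gαi1 (50 nM). Compounds were incubated 10 min at room temperature in Tris pH 7.5 buffer containing 150 mM NaCl, 0.1 mM GDP and 0.05% NP40; unlabeled peptide titration served as control.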

A short description of test [15]: qHTS Assay for Identification of Small Molecule Agonists for Thrombopoietin (TPO) Signaling Pathway (AID 917). Note: % is set by controls: 0 for no effect and ±100 for the full control effect. In outline:
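Luciferase reporter (Glycoprotein IIb promoter) in IL-3-deprived Ba/F3 cells carrying human TPO receptor; compounds co-added with 26 pM TPO, incubated 24 h, 37 C. Steadylite luminescence measured after 10 min.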

The target in test [16] is Muscarinic acetylcholine receptor M1 (Rattus norvegicus) (UniProt P08482). Description: qHTS Assay for Antagonists of Acetylcholine Muscarinic M1 Receptor: Kinetic Measurement of Intracellular Calcium Response (AID 943).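 Note: Fluo-4 calcium signal as peak divided by basal fluorescence over 4 min; nearly all actives have a fitted effect of over 75% in size.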 In outline: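 Quantitative HTS in CHO-M1 (rat receptor) cells: 10 min compound exposure ahead of 100 nM carbachol, Fluo-4 fluorescence followed 4 min, value expressed as peak-to-basal ratio.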

Test [17] has the same target. Description: qHTS Assay for Antagonists of Acetylcholine Muscarinic M1 Receptor: Measurement of IP-One Response (AID 944). Note: nearly all actives have a fitted effect of over 75% in size. In a few lines: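 Antagonism was measured as loss of carbachol-driven (EC80) IP1 accumulation in CHO cells carrying rat M1, using a homogeneous IP-One TR-FRET kit read at 620 and 665 nm.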
The target of test [18] is Pyruvate kinase (Leishmania mexicana) (UniProt Q27686). The experiment in a line: qHTS Validation Assay for Inhibitors of Leishmania Mexicana Pyruvate Kinase (AID 945).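 Note: 0% = DMSO only neutral control wells.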 In a few lines: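 Mutant LmPYK (E451W), 0.2 nM, plus 0.5 mM PEP and 0.1 mM ADP in 50 mM imidazole pH 7.2 containing 0.01% Tween 20 and 0.05% BSA. Incubated 1 h at room temperature; luminescence via PKLight, normalized to DMSO.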

Test [19] concerns the target Alpha-galactosidase A (Homo sapiens) (UniProt P06280). The experiment in a line: Counterscreen for Glucocerebrosidase Inhibitors: qHTS Assay for Human alpha-Galactosidase at pH 4.5 (AID 992). Note: 0% is about no effect. In outline: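 Fluorogenic 1536-well qHTS at pH 4.5 (citrate, Tween-20): 2 nM enzyme, 80 uM 4-MU-alpha-galactoside, 20 min room temperature, NaOH/glycine stop. Titration 0.7 nM to 77 uM, data normalized to no-enzyme and full-activity controls, Hill-fitted AC50.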
Background: The purpose of a counterscreen is to sort out artefacts and off-target activity.

The target in test [20] is alpha-glucosidase (Oryza sativa, rice) (UniProt Q653V4). The experiment in a line: Counterscreen for Glucocerebrosidase Inhibitors: qHTS Assay for Rice alpha-Glucosidase at pH 5.0 (AID 997).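 Note: 0% = full activity with enzyme and -100% = basal without enzyme.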 In outline: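 Endpoint fluorogenic assay at pH 5.0: compounds (0.7 nM to 77 uM) titrated against 4 nM rice enzyme and 400 uM 4-MU-alpha-glucoside for 20 min at room temperature; NaOH/glycine stop, read ex 365/em 440 nm, Hill-fitted AC50.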

Setting [21] is: measured here: cell count channel max response.
Where [22] appears, read: measured here: lipid channel max response.

Sequence of Glucocorticoid receptor (Homo sapiens) (P04150 whole entry, looked up, the tested form may be a part): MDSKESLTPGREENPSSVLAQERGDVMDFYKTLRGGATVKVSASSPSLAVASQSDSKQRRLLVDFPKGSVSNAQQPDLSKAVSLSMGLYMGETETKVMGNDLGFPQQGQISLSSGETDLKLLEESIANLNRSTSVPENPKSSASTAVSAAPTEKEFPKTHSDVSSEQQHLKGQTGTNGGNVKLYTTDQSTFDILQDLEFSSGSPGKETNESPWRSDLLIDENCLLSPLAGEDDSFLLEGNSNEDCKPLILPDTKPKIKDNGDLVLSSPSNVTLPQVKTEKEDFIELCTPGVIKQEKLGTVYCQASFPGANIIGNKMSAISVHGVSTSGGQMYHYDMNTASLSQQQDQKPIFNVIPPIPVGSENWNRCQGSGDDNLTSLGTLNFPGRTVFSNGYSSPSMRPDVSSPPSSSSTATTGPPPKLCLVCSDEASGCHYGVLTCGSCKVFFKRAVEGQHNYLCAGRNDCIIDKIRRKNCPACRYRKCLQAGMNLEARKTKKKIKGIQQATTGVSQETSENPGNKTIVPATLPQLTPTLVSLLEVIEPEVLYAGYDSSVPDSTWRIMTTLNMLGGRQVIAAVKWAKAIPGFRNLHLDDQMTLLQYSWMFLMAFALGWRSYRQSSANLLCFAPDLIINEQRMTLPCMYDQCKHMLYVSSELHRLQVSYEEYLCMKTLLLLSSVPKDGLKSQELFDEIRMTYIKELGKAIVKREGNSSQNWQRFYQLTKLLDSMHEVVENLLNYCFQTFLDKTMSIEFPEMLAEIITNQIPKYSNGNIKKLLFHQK
Sequence of 3',5'-cyclic-AMP phosphodiesterase 4B (Homo sapiens) (Q07343 whole entry, looked up): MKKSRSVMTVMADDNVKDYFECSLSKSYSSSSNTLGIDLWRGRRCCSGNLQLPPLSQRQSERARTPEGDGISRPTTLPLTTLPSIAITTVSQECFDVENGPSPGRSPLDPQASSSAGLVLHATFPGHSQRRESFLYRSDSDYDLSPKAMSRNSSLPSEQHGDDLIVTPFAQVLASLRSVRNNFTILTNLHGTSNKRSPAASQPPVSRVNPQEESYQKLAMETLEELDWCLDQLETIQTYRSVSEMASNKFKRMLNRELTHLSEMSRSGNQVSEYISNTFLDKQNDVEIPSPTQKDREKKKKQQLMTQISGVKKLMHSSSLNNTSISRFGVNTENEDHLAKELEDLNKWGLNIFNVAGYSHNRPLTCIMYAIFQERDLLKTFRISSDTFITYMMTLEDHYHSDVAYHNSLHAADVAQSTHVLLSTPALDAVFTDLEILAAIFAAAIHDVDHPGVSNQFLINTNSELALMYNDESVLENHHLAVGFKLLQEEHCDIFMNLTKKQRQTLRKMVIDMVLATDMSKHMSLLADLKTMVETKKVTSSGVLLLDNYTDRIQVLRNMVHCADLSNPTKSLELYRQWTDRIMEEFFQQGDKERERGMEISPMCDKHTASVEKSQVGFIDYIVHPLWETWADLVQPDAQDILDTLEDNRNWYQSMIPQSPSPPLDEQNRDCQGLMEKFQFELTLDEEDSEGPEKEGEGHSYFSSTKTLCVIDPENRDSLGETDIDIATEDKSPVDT
Sequence of DNA dC->dU-editing enzyme APOBEC-3G (Homo sapiens) (Q9HC16 whole entry, looked up): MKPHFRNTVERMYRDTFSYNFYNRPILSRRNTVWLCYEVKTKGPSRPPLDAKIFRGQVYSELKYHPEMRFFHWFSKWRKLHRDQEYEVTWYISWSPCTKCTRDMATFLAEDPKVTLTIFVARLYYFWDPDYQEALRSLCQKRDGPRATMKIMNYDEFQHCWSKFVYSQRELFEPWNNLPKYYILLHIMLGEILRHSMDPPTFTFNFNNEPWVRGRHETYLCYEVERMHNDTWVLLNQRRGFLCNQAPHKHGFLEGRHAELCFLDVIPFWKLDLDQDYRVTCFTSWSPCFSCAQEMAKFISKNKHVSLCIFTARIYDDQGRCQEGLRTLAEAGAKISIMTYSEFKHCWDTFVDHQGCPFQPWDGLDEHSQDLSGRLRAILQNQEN
Sequence of Muscarinic acetylcholine receptor M1 (Rattus norvegicus) (P08482 whole entry, looked up): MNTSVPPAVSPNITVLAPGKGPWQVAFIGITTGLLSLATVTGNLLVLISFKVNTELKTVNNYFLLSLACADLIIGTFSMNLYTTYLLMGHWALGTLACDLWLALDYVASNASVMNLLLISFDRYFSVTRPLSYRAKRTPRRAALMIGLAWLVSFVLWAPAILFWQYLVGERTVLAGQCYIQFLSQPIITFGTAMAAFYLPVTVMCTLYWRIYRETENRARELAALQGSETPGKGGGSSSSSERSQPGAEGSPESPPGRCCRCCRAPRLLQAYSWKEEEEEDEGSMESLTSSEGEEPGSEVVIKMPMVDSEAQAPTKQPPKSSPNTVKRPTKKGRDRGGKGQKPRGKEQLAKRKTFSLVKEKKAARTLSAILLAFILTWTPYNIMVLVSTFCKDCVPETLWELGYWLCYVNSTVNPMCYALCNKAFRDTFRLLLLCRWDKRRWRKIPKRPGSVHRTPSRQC
Sequence of Ubiquitin carboxyl-terminal hydrolase 1 (Homo sapiens) (O94782 whole entry, looked up): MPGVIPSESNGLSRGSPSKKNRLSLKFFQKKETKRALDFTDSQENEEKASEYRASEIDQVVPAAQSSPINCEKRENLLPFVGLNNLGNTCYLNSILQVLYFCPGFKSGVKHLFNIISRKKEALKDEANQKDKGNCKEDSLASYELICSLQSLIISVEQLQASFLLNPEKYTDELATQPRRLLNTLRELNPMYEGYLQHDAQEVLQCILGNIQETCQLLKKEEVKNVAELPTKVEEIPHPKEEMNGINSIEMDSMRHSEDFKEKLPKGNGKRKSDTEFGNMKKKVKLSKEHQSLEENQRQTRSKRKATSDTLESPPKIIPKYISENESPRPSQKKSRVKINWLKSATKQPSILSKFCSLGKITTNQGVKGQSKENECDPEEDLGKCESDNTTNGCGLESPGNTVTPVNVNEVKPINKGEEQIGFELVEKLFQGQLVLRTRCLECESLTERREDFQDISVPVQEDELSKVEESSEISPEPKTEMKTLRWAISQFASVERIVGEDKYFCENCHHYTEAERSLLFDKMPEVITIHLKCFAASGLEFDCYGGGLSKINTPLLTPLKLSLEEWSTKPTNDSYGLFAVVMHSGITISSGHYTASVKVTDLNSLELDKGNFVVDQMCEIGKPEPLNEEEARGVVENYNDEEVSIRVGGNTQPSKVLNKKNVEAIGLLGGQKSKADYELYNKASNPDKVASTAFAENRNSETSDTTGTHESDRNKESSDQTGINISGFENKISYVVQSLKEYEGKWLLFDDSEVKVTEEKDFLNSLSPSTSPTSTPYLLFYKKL
Sequence of Pyruvate kinase (Leishmania mexicana) (Q27686 2-499 E452W): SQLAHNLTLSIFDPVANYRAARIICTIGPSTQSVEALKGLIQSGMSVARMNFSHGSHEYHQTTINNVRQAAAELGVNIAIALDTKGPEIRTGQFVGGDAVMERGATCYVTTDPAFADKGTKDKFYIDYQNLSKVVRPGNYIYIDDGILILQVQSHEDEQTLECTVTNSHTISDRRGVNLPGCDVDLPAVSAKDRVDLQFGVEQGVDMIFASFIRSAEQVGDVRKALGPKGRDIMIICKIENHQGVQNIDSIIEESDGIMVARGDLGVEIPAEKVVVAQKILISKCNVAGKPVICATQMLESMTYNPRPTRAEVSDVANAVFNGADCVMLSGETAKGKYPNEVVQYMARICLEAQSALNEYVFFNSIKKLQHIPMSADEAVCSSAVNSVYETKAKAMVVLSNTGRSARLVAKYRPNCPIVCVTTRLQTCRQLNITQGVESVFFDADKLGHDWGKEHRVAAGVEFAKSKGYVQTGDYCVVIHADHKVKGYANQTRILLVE
Sequence of Alpha-galactosidase A (Homo sapiens) (P06280 whole entry, looked up): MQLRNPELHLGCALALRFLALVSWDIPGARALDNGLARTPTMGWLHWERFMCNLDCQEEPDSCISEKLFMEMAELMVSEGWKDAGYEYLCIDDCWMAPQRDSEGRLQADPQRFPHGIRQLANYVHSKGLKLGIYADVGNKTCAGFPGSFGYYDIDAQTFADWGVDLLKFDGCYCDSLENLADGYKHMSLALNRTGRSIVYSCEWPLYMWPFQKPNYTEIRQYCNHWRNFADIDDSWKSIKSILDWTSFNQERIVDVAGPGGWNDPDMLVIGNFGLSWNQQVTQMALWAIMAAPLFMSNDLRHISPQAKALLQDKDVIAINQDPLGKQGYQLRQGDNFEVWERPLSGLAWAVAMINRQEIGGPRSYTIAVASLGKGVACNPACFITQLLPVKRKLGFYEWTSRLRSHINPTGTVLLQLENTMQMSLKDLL
Sequence of Guanine nucleotide-binding protein G(i) subunit alpha-1 (Homo sapiens) (P63096 whole entry, looked up): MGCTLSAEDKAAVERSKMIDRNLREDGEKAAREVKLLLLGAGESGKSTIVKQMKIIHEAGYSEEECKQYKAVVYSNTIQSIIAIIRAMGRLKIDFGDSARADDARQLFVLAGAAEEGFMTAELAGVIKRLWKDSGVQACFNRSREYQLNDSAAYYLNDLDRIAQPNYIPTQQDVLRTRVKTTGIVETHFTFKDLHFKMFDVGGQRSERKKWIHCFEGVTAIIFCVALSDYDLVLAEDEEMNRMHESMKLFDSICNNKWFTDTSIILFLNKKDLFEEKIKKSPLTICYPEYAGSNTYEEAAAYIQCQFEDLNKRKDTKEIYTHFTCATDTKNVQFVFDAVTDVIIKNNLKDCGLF
Sequence of Cytochrome P450 1A2 (Homo sapiens) (P05177 whole entry, looked up): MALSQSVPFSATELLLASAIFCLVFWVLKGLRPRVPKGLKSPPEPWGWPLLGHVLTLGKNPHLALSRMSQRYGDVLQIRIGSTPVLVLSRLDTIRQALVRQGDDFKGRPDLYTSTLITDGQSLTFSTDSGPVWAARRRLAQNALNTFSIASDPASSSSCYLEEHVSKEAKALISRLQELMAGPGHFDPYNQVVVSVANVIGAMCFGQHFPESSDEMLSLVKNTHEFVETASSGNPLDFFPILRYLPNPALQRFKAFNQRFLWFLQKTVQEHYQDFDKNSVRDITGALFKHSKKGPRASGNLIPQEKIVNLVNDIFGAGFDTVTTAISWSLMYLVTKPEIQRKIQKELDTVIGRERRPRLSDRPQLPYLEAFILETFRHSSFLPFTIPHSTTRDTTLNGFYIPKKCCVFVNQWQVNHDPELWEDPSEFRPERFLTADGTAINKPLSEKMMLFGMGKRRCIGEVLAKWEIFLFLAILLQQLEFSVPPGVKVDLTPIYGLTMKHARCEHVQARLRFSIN

`C[C@H](C[C@H](N)C(=O)O)C(=O)O`: the values for the Potency in test [1], in test [2] and in [3] were 31.6 µM (active), > 46 µM (inactive) and > 46 µM (inactive), respectively. For the same molecule, the Potency entry in [4], in [5], in test [7], in test [8], in [9] and in test [10] was “inactive” each time. Further, the activity change, negative = inhibition in [6] is -1.92% (inactive). The max response in [6] (setting [21]) is -13.2%; in test [6] (setting [22]), -13.5%.
`C[C@@](N)(C(=O)O)c1ccc(C(=O)O)cc1`: the activity change, negative = inhibition in test [11] is 2.6% (inactive); in [12] it was 6.09% (inactive); in [6] it was -1.38% (inactive) and 3.86% (inactive). Also, in [13], the activity, negative = inhibition was 4.5% (inactive). The Potency in [2] and in [3] was > 46 µM (inactive) each time. For the same molecule, the Potency result in test [4], in [5], in [15], in [16], in test [17] and in test [18] was “inactive” each time. The Potency result in test [7], in [8], in test [9] and in test [10] was “inactive” in each case. In addition, the molecule was classed as inactive in [14], in test [19] and in [20]. Moreover, the max response in test [6] (setting [21]) is -12.7% and -2.32%; in test [6] (setting [22]) it was -13.1% and 2.03%.
